Data published in the supplement of paper PMC8728848.
Many of the other results were omitted from the sample, so the strongest signals are more common in it than they were.

Legend:
Assay in all cases: glycan array binding signal (z-score within array); higher = stronger binding
Conditions in all cases: glycan notation: IUPAC condensed, linker removed
[1] = biological target: GlcNAc(a1-4)Gal(b1-4)GlcNAc(b1-3)Gal(b1-4)GlcNAc
How it was run: (§1)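 The binding signal is a Z-score computed within each array and averaged over linkers. Arrays of the same protein sequence at different concentrations or buffers were also averaged together. Data originate from 3228 arrays in the Consortium for Functional Glycomics database, kept only where the protein sequence was available.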

[2] = biological target: GlcNAc(a1-4)Gal(b1-4)GlcNAc(b1-3)Gal(b1-4)[Fuc(a1-3)]GlcNAc(b1-3)Gal(b1-4)[Fuc(a1-3)]GlcNAc
How it was run: as §1

[3] = biological target: GlcNAc(b1-2)Man(a1-3)[GlcNAc(b1-4)][GlcNAc(b1-2)Man(a1-6)]Man(b1-4)GlcNAc(b1-4)[Fuc(a1-6)]GlcNAc
How it was run: as §1

[4] = biological target: GlcNAc(b1-3)Gal(b1-3)GalNAc
How it was run: as §1

[5] = biological target: GlcNAc(b1-3)Gal(b1-4)GlcNAc(b1-2)Man(a1-3)[GlcNAc(b1-3)Gal(b1-4)GlcNAc(b1-2)Man(a1-6)]Man(b1-4)GlcNAc(b1-4)GlcNAc
How it was run: as §1

[6] = biological target: GlcNAc(b1-3)Gal(b1-4)GlcNAc(b1-3)Gal(b1-4)GlcNAc(b1-2)Man(a1-3)[GlcNAc(b1-3)Gal(b1-4)GlcNAc(b1-3)Gal(b1-4)GlcNAc(b1-2)Man(a1-6)]Man(b1-4)GlcNAc(b1-4)[Fuc(a1-6)]GlcNAc
How it was run: as §1

[7] = biological target: GlcNAc(b1-3)Gal(b1-4)GlcNAc(b1-3)Gal(b1-4)GlcNAc(b1-2)[GlcNAc(b1-3)Gal(b1-4)GlcNAc(b1-3)Gal(b1-4)GlcNAc(b1-6)]Man(a1-6)[GlcNAc(b1-3)Gal(b1-4)GlcNAc(b1-3)Gal(b1-4)GlcNAc(b1-2)Man(a1-3)]Man(b1-4)GlcNAc(b1-4)[Fuc(a1-6)]GlcNAc
How it was run: as §1

[8] = biological target: GlcNAc(b1-3)Gal(b1-4)GlcNAc(b1-3)Gal(b1-4)GlcNAc(b1-3)Gal(b1-4)GlcNAc(b1-2)[GlcNAc(b1-3)Gal(b1-4)GlcNAc(b1-3)Gal(b1-4)GlcNAc(b1-3)Gal(b1-4)GlcNAc(b1-6)]Man(a1-6)[GlcNAc(b1-3)Gal(b1-4)GlcNAc(b1-3)Gal(b1-4)GlcNAc(b1-3)Gal(b1-4)GlcNAc(b1-2)Man(a1-3)]Man(b1-4)GlcNAc(b1-4)[Fuc(a1-6)]GlcNAc
How it was run: as §1

[9] = biological target: GlcNAc(b1-3)Gal(b1-4)GlcNAc(b1-6)[Gal(b1-3)]GalNAc
How it was run: as §1

[10] = biological target: GlcNAc(b1-3)[GlcNAc(b1-4)][GlcNAc(b1-6)]GlcNAc
How it was run: as §1

[11] = biological target: GlcNAc(b1-4)Gal(b1-4)GlcNAc
How it was run: as §1

Kdn(a2-6)Gal(b1-4)GlcNAc = biological target: Kdn(a2-6)Gal(b1-4)GlcNAc
How it was run: as §1

[12] = biological target: Man(a1-2)Man(a1-3)[Man(a1-2)Man(a1-6)]Man(a1-6)[Man(a1-2)Man(a1-2)Man(a1-3)]Man(b1-4)GlcNAc(b1-4)GlcNAc
How it was run: as §1

[13] = biological target: Man(a1-2)Man(a1-6)[Man(a1-3)]Man(a1-6)[Man(a1-2)Man(a1-2)Man(a1-3)]Man(b1-4)GlcNAc(b1-4)GlcNAc
How it was run: as §1

[14] = biological target: Man(a1-3)[Man(a1-6)]Man(a1-6)[Man(a1-3)]Man
How it was run: as §1

[15] = biological target: Neu5Ac(a2-3)Gal(b1-3)GlcNAc(b1-3)Gal(b1-4)GlcNAc
How it was run: as §1

[16] = biological target: Neu5Ac(a2-3)Gal(b1-4)GlcNAc(b1-3)Gal
How it was run: as §1

[17] = biological target: Neu5Ac(a2-3)Gal(b1-4)GlcNAc(b1-3)Gal(b1-4)GlcNAc(b1-6)[Gal(b1-3)]GalNAc
How it was run: as §1

[18] = biological target: Neu5Ac(a2-3)Gal(b1-4)[Fuc(a1-3)]GlcNAc(b1-3)GalNAc
How it was run: as §1

[19] = biological target: Neu5Ac(a2-3)Gal(b1-4)[Fuc(a1-3)]GlcNAc(b1-6)[Gal(b1-3)]GalNAc
How it was run: as §1

Neu5Ac(a2-6)Gal(b1-4)Glc = biological target: Neu5Ac(a2-6)Gal(b1-4)Glc
How it was run: as §1

[20] = biological target: Neu5Ac(a2-6)Gal(b1-4)GlcNAc(b1-2)Man(a1-3)[Neu5Ac(a2-3)Gal(b1-4)GlcNAc(b1-2)Man(a1-6)]Man(b1-4)GlcNAc(b1-4)GlcNAc
How it was run: as §1

[21] = biological target: Neu5Ac(a2-6)Gal(b1-4)GlcNAc(b1-3)Gal(b1-4)GlcNAc(b1-3)[Neu5Ac(a2-6)Gal(b1-4)GlcNAc(b1-3)Gal(b1-4)GlcNAc(b1-6)]GalNAc
How it was run: as §1

[22] = biological target: Neu5Gc(a2-3)Gal(b1-4)GlcNAc(b1-3)Gal(b1-4)GlcNAc(b1-2)Man(a1-3)[Neu5Gc(a2-3)Gal(b1-4)GlcNAc(b1-3)Gal(b1-4)GlcNAc(b1-2)Man(a1-6)]Man(b1-4)GlcNAc(b1-4)GlcNAc
How it was run: as §1

B1: BT4246 (Bacteroides thetaiotaomicron), Q89ZX5 (protein)
chain: MGSSHHHHHHENLYFQGHMASDYLDVVPPEQPNIDDAMSSPTRALGFLYSCYGGVSTDLPSAYLGEINSTTDEYVLPYSWNTDGYWGAYAFNTASSTNQDWLWGTTYQYIGQCYLFLQKLENAGSDIASDAEKEQWRAECQFLVAYYHFATLRRYGPIPITDSYIPMDTPTSEYNGRFHFDYCVDWIANQLDEAAKVLPANRTVTNEWGRATSTIAKAVKARLLLYAASPLWNGSFPYPNWQNENFETPGYGKALVSNTYDKSKWERALAACQEALTLATTSGDRELYDDDEYYSRQSLNLPFVPGVADVEDNKEFLKNVMKMRYAVSTRESEGNKEIIWGLSNQFDFYSRYPLRILKKSDGTWHAGYSGVSPTLYTFEHFYTANGKLPEKDLDFTPSSEWFESAGISSREDIIKLNVGREPRFYAWMAFDGGDYGTKFAAGSPLKLEMRNSEMHGYNPSLFNRDHSVTGFLTQKFVDPVTEFYTAGGSTSGTSAPTILFRLAELYLNVAECHAALGNTQEAIDALNPVRERAGIPKLTLADITNNMTIKDWVHNERFVELWNEGHRFFDVRRWAEGAKYFGANKREGLNAEVQSPTFEEFNKRTTVDAPYVWENRMYLNPVFYNEVYKNPQMVQAPGY
Which results are given for B1?
glycan array binding signal (z-score) [1]: -0.394; glycan array binding signal (z-score) [2]: 3.11; glycan array binding signal (z-score) [3]: 2.52; glycan array binding signal (z-score) [4]: -0.081; glycan array binding signal (z-score) [5]: 0.802; glycan array binding signal (z-score) [6]: -0.16; glycan array binding signal (z-score) [7]: 1.52; glycan array binding signal (z-score) [8]: 0.637; glycan array binding signal (z-score) [9]: -0.339; glycan array binding signal (z-score) [10]: -0.635; glycan array binding signal (z-score) [11]: -0.482; glycan array binding signal (z-score) (Kdn(a2-6)Gal(b1-4)GlcNAc): 1.42; glycan array binding signal (z-score) [12]: -0.169; glycan array binding signal (z-score) [13]: 1.59; glycan array binding signal (z-score) [14]: 3.62; glycan array binding signal (z-score) [15]: 1.07; glycan array binding signal (z-score) [16]: -0.929; glycan array binding signal (z-score) [17]: 0.439; glycan array binding signal (z-score) [18]: 4.68; glycan array binding signal (z-score) [19]: 2.47; glycan array binding signal (z-score) (Neu5Ac(a2-6)Gal(b1-4)Glc): -0.168; glycan array binding signal (z-score) [20]: -0.62; glycan array binding signal (z-score) [21]: 3.02; glycan array binding signal (z-score) [22]: 2.77
